A selection: hits, their analogues and other compounds. The true share with any hit is near 1.8%.
GSTO1 inh: blocks human GSTO1 in RBBP9 counter-screen. P78417. recombinant GSTO1, activity-based probe fluorescence polarization. inhibition, % at 5.96 µM. actives 1.1% (n = 300,000). AID 1974;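 active = inhibition above the campaign mean inhibition plus 3 SD, cut at about 35% in these data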;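 also: 0% = GSTO1-1 with DMSO and 100% = wells lacking GSTO1-1 enzyme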
LYPLA1 inh: blocks human lysophospholipase 1, a PME1 counter-screen; AID 2174; O75608; actives 0.16% (n = 320,000); inhibition, % at 5.9 µM; recombinant LYPLA1, FP-Rh probe fluorescence polarization;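 active = inhibition above the mean of all tested compounds plus 3 SD, set per campaign, cut at about 14% in these data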;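 also: inhibitors block serine hydrolase probe labeling of LYPLA1 so polarization falls; 0% = enzyme with DMSO and 100% = wells lacking LYPLA1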
PME-1 primary: PME-1 (human) inhibition. Q9Y570. actives 0.53% (n = 320,000). inhibition, % at 5.9 µM. recombinant PME-1, FP-Rh probe fluorescence polarization;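 active = inhibition above the campaign mean of all compounds plus 3 SD, cut at about 26% in these data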;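 also: competitive labeling of PME-1 active site by serine hydrolase directed probe; 0% = PME-1 with DMSO and 100% = wells lacking PME-1 enzyme; inhibitors block probe labeling so polarization falls and inhibition rises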
Target sequence (Q9Y570 whole entry, looked up): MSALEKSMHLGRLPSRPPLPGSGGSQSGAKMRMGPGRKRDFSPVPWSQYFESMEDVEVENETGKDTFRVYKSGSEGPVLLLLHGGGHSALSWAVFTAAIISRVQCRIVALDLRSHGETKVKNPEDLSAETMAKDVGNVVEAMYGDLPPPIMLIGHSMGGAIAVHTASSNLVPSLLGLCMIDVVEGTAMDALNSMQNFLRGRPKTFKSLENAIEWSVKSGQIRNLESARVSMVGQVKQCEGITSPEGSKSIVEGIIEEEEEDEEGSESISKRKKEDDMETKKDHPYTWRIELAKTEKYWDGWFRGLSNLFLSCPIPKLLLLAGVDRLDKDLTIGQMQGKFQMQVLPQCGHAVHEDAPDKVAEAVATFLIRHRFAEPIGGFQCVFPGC
PAD4 FP inh: blocks human protein arginine deiminase 4; Q9UM07; recombinant PAD4, RCA probe fluorescence polarization; inhibition, % at 6.36 µM; actives 0.41% (n = 330,000);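 active = percent inhibition above a cutoff equal to the mean of all tested compounds plus 3 SD, cut at about 15% in these data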;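 also: 0% = PAD4 with RCA probe and DMSO and 100% = probe without PAD4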
Fam108B counter: blocks mouse Fam108B hydrolase in RBBP9 counter-screen; actives 0.33% (n = 300,000); recombinant Fam108B, FP-Rh probe fluorescence polarization; inhibition, % at 9.51 µM;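 active = inhibition above the screen mean inhibition plus 3 SD, computed separately per campaign, cut at about 18% in these data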;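 also: inhibitors lower polarization as less probe binds the enzyme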
LYPLA2 inh: counter-screen for PME1 inhibitors: inhibitors of human LYPLA2 | inhibition, % at 5.9 µM | actives 0.38% (n = 320,000) | recombinant LYPLA2, FP-Rh probe fluorescence polarization | O95372;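 active = inhibition above the screen-wide mean plus 3 SD, limit set per campaign, cut at about 26% in these data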;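 also: 0% = LYPLA2 with DMSO and 100% = wells lacking LYPLA2 enzyme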
Target sequence (O95372 whole entry, looked up): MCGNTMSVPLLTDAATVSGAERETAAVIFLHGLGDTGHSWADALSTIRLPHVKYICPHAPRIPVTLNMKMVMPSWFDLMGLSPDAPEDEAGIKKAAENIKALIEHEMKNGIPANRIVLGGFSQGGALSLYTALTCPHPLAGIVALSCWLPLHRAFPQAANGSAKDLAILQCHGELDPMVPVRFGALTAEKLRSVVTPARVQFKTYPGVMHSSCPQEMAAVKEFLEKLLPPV
PAD4 confirm: confirmation of human PAD4 inhibitors; shares compounds with PAD4 FP inh; recombinant PAD4, RCA probe fluorescence polarization; inhibition, % at 6.36 µM; actives 28% (n = 1,200);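 active = mean inhibition across replicates above the hit cutoff set by the earlier primary screen, cut at about 15% in these data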;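 also: inhibitors block active-site labeling by the probe so polarization falls; 0% = PAD4 with probe and DMSO and 100% = probe without PAD4 enzyme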
* = called active by the depositor; · = no result shown.

SMILES | GSTO1 inh | LYPLA1 inh | PME-1 primary | PAD4 FP inh | Fam108B counter | LYPLA2 inh | PAD4 confirm
O=C(O)CC(SCC(=O)Nc1ccc(Cl)c(S(=O)(=O)N2CCOCC2)c1)C(=O)O (configuration not stated) | -4.4 | -3.1 | 6.7 | 21.3* | 3.5 | 3.2 | 5.3
COc1cccc(/C=N/Nc2nnc(C)n2N)c1OCc1ccccc1Cl | 24.7 | 0.5 | -4.0 | 22.1* | -0.7 | 7.7 | 8.3
CCSc1ccc(-c2nn(-c3ccccc3)cc2/C=C(/C#N)C(=O)NC)cc1 | -15.7 | -3.5 | -0.3 | 15.5* | -7.5 | -9.8 | 23.0*
Cc1cccc2c1N(C(=O)CN1C(=O)c3ccccc3C1=O)C(C)(C)c1ssc(=S)c1-2 | 4.6 | 0.2 | 7.7 | 26.8* | 1.9 | 0.5 | 39.8*
CC(=O)Nc1c2c3c(cccc3n(C)c1=O)C(=O)c1ccccc1-2 | 16.8 | 4.1 | 2.2 | 65.4* | 3.0 | 2.7 | 30.7*
C/C(=C\C(=O)c1ccc(F)cc1)Nc1ccc(N2CCOCC2)cc1 | 7.5 | 1.3 | 2.2 | 39.1* | 11.7 | 4.1 | 7.0
COc1ccc(C2CC(c3cccs3)=Nc3ccccc3S2)cc1 (configuration not stated) | -1.5 | -5.9 | -5.8 | 21.3* | -5.4 | -0.9 | 2.2
Cc1cc(C)c2c(c1)-c1c(ssc1=S)C(C)(C)N2C(=O)CN1C(=O)c2ccccc2C1=O | -8.3 | -0.7 | 4.0 | 23.6* | -0.5 | 6.4 | 38.5*
CCN(CC)c1ccc(C(=O)c2ccccc2C(=O)O)c(O)c1 | 10.0 | 13.1 | 9.0 | 21.1* | 8.8 | 13.4 | 26.4*
Fc1ccc(/C=N/Nc2nn[nH]n2)cc1 | 5.7 | 0.9 | 3.7 | 1.2 | 0.4 | -0.1 | ·
Cc1ccc(N(Cc2cc(=O)[nH]c3ccccc23)C(=O)C(C)C)cc1 | -16.3 | -1.2 | 2.1 | 25.8* | 4.7 | 6.4 | 24.5*
CC(C)=CC1C(C(=O)NCCc2ccccc2)C1(C)C (configuration not stated) | 5.4 | -3.6 | -2.1 | -2.6 | 0.6 | 0.0 | ·
c1ccc2c(c1)nnn1c3ccccc3nc21 | 5.6 | -3.5 | 0.7 | -2.1 | -3.7 | 1.9 | ·
CS(=O)(=O)c1ccc(N)c(SSc2cc(S(C)(=O)=O)ccc2N)c1 | 18.0 | 0.5 | 1.6 | 45.4* | 3.3 | -0.1 | 52.1*
COC(=O)Nc1ccc(SCC(=O)c2cccc([N+](=O)[O-])c2)cc1 | 10.5 | 1.8 | 8.0 | 25.8* | 3.9 | 5.8 | 18.8*
COc1ccc(/C=N/Nc2nnc(C)n2N)cc1OC(C)=O | 30.5 | 1.5 | 1.8 | 44.6* | -6.4 | 1.5 | 4.5
O=C(NC1CCN(CC(=O)N(c2ccccc2)c2ccccc2)CC1)c1ccc([N+](=O)[O-])cc1 | 5.7 | 0.1 | 0.0 | 0.2 | -1.9 | -5.7 | ·
NC(=O)c1ccc(OCC(=O)N2CCNC2=O)cc1 | · | · | · | 1.2 | · | · | ·
COc1ccc(CCNC(=O)COC(=O)c2ccc(C)s2)cc1 | · | 0.0 | 4.8 | 81.1* | · | 3.0 | -4.1
CCOC(=O)c1c2ccc(OCC(=O)N/N=C/c3ccc(C)cc3)cc2n2ccccc12 | 15.1 | 1.1 | -4.7 | -2.4 | 7.3 | 2.5 | ·
NS(=O)(=O)c1ccc(NC(=S)N2CCN(C(=O)C3CCCO3)CC2)cc1 (configuration not stated) | -7.4 | 3.1 | 4.8 | -4.5 | -5.2 | -2.4 | ·
O=C1CN(C(=O)COC(=O)c2ccc(Br)o2)c2ccccc2N1 | · | · | · | 0.0 | · | · | ·
Cc1ccccc1C(=O)NC(=S)Nc1ccc(Cc2ccncc2)cc1 | -1.3 | 0.8 | 2.4 | -0.2 | -1.1 | 9.8 | ·
CCC(=O)Nc1ccccc1Sc1ncnc2scc(-c3ccccc3)c12 | 2.9 | 3.8 | 7.4 | 21.4* | -1.1 | 6.8 | 9.2
Cc1nnc(N/N=C/c2ccc(-c3ccc(Br)cc3)o2)n1N | 13.3 | 0.2 | 0.6 | 23.7* | 1.5 | 2.6 | 5.3
SMILES | GSTO1 inh | LYPLA1 inh | PME-1 primary | PAD4 FP inh | Fam108B counter | LYPLA2 inh | PAD4 confirm
Nc1ccccc1O | · | 1.4 | 2.7 | 15.5* | · | -2.4 | -0.3
O=C(Nc1nc(=O)c2ccccc2s1)c1ccc(F)cc1 | 2.3 | -3.5 | -12.8 | 16.1* | -4.1 | -0.4 | 0.8
O=S(=O)(c1ccc(NC(=S)N/N=C/c2ccc(O)c(O)c2)cc1)N1CCOCC1 | 20.6 | -18.1 | 15.5 | -2.3 | 1.8 | 4.1 | ·
c1ccc(CCn2c3ccccc3c3nnc(SCc4ccc5nonc5c4)nc32)cc1 | -2.1 | -1.0 | -11.1 | 50.4* | -5.4 | 0.5 | 2.1
O=S(c1ccc2ccccc2c1)c1cnns1 (configuration not stated) | 29.4 | -3.0 | 1.3 | 18.8* | 0.3 | -6.4 | 18.6*
Cn1cccc1/C=C1\SC(=S)N(NC(=O)c2ccccc2O)C1=O | 19.0 | -4.0 | -0.6 | -8.9 | 1.2 | -5.3 | ·
CSc1ncccc1C(=O)OCC(=O)N1CCc2ccccc21 | · | · | · | 1.1 | · | · | ·
CC1=NN(c2ccccc2)C(=O)/C1=C/c1ccc[nH]1 | 2.2 | -0.9 | 5.0 | 0.7 | 3.7 | -0.3 | ·
CCC(=O)OC1(C)C(=O)C=C2C=C(CCCCNC(=O)OC(C)(C)C)OC=C2C1=O (configuration not stated) | 16.6 | -1.3 | 3.9 | -7.6 | 2.3 | 0.6 | ·
Cc1cccc(NC(=O)C(CC(C)C)NC(=O)C2CCC(C)CC2)n1 (configuration not stated) | 3.8 | 3.2 | -0.7 | 20.5* | 0.1 | 5.9 | 2.4
O=C(O)CSCC(=O)Nc1ccc(Cl)cc1C(F)(F)F | 8.1 | -2.3 | 2.0 | -4.2 | 3.0 | 5.7 | ·
COc1cc(C)ccc1Oc1ncnc(N)c1[N+](=O)[O-] | 4.5 | 2.2 | 7.0 | 3.6 | -4.8 | -1.1 | ·
O=S(=O)(CCSc1nc2ccccc2s1)c1nc2ccccc2s1 | -6.8 | -2.9 | 3.6 | 49.5* | -0.1 | -4.2 | 40.9*
CCNC(=S)NNC(=O)c1csc(C)c1 | 5.3 | 1.6 | -3.0 | 92.7* | 1.6 | 3.1 | 4.7
O=C(O)c1cn[nH]c1-c1cccc([N+](=O)[O-])c1 | -6.5 | 3.0 | -3.5 | -8.2 | 0.5 | 5.7 | ·
Cc1cc(NC(=O)CN2CCN(C/C=C/c3ccccc3)CC2)c([N+](=O)[O-])cc1C | 0.5 | 0.8 | -4.2 | -0.4 | -1.7 | 4.9 | ·
CCCCC1=CC2=C(c3ccco3)C(=O)C(C)(OC(=O)c3ccc(OC)cc3)C(=O)C2=CN1C1CCCC1 (configuration not stated) | 23.9 | 2.1 | 4.2 | -19.6 | -4.0 | -2.0 | ·
Cc1cc(=O)oc2cc(NC(=O)c3cccc(S(C)(=O)=O)c3)ccc12 | 0.9 | -26.7 | -8.3 | 19.1* | -3.3 | -2.8 | 19.6*
Cc1cc(C)c(C#N)c(Sc2ccccc2N)n1 | 1.1 | 5.6 | 1.7 | 20.5* | -0.8 | 6.1 | 52.0*
O=[N+]([O-])c1cnc(N2CCCCC2)c([N+](=O)[O-])c1 | 9.0 | 7.2 | 7.1 | 40.7* | 8.6 | 7.4 | -2.8
Cc1ccc(S(=O)(=O)N(C(=O)c2ccco2)c2cc3sc(=O)oc3c3ccccc23)cc1 | 66.1* | 0.4 | 3.7 | 21.1* | 6.7 | 0.2 | 8.5

Assay outcomes (PubChem BioAssay)
